Bioassay records deposited in PubChem by National Center for Advancing Translational Sciences (NCATS).
Sfp inh: Sfp phosphopantetheinyl transferase inhibition; Q9F4F7; 310,000 tested, 3.5% active; Biochemical Sfp PPTase activity, qHTS; AID 1490; Potency, µM, inactives show largest response in the series, negative = inhibition, actives largely listed as inhibitors;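 also: the enzyme is Sfp with the accession as filed and its product quenches rhodamine fluorescence; potency is read from the fitted curve at half-maximal effect; 0% = enzyme reaction without inhibitor and -100% = no enzyme wells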
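With Hepes-Na pH 7.6 buffer containing 10 mM MgCl2, Sfp (15 nM) modified BHQ-2-YbbR (12.5 uM) using rhodamine-CoA (5 uM). Two reads 30 minutes apart at 525/598 nm yielded each well's rate.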
Tau FP inhib: blocks human tau fibril formation measured by polarization; P10636; 280,000 tested, 0.39% active; Potency, µM (highest dose often 57.7 µM), for the others: at the top dose activity, negative = inhibition, actives largely listed as inhibitors; K18 P301L tau heparin fibrillization, Alexa594 FP, 6 h; also: potency is read from the fitted curve at half-maximal effect; nearly all actives have a fitted effect of over 55% in size
Target sequence (P10636 561-689 P618L limits assumed): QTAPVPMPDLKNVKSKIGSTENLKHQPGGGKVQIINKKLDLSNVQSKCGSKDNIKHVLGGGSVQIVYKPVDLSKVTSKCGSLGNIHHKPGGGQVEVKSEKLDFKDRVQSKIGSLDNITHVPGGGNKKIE
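Steps: dispense K18 P301L tau (15 uM plus 0.24 uM Alexa 594 tracer, final) in pH 7 sodium acetate; add compound; add heparin (20 uM final); incubate 6 hr, 37 C; add ThT (30 uM final); after 1 hr ambient, read FP.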
KDM4E inh: JMJD2E (human) inhibition; AID 2147; Potency, µM (titrated, usually from 57.1 µM), without a hit: top-dose activity change, negative = inhibition, actives largely listed as inhibitors; B2RXH2; JMJD2E catalytic domain, FDH-coupled NADH fluorescence (FDH is formaldehyde dehydrogenase); 230,000 tested, 1.6% active; active = well fitted inhibition curve with a large enough effect, not every such curve was filed as active; inconclusive = small, poorly fitted or top-dose-only effect, or another doubt; inactive = no such curve, though single readings can be large or run the other way;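 also: potency is read from the fitted curve at half-maximal effect; 0% = wells with enzyme and -100% = buffer wells without enzyme; nearly all actives have a fitted effect of over 50% in size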
Target sequence (B2RXH2 1-337 limits assumed): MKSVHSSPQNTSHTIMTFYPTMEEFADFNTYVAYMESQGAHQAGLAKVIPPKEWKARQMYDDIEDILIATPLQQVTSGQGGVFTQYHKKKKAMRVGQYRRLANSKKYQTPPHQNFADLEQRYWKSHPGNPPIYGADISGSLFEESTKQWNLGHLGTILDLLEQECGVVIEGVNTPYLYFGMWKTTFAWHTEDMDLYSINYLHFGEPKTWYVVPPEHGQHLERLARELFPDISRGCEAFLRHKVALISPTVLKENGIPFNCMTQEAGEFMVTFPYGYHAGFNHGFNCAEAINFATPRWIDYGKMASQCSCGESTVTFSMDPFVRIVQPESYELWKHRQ
Tau fluor cs: counter-screen for tau fibril formation inhibitors | tau K18 P301L Alexa594 fluorescence, heparin fibrillization | Potency, µM (titrated, usually from 57.7 µM), for inactives: top-dose activity change, negative = decrease | 280,000 tested, 0.93% active; also: potency is read from the fitted curve at half-maximal effect; nearly all actives have a fitted effect of over 55% in size
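Human K18 P301L tau (15 uM unlabeled plus 0.24 uM Alexa 594-labeled, final) in 100 mM sodium acetate pH 7 was mixed with compound and 20 uM heparin and incubated 6 hr at 37 C.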
FBPA coupling cs: counter-screen for Giardia aldolase inhibitors: coupling enzyme system | 290,000 tested, 0.67% active | coupling enzyme system counterscreen, AmpLite Red fluorescence | activity change, negative = inhibition, % at 58.2 µM, hits read low; in the data active = activity change below about -30%
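Counterscreen lacking aldolase: glyceraldehyde-3-phosphate coupling-enzyme reagent preincubated 10 min at RT with compound (at 57.5 uM final), then substrate/coupling system with AmpLite Red added; fluorescence read at 525/598 nm after 20 min RT.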
Tau fibril ThT: tau fibrillization inhibition (ThT binding). 270,000 tested, 2.1% active. Potency, µM (doses to about 57.4 µM), without a hit: top-dose activity, negative = inhibition, actives largely listed as inhibitors. recombinant tau K18 P301L (four-repeat tau fragment), heparin-induced fibrillization, ThT fluorescence. AID 1460; also: potency is read from the fitted curve at half-maximal effect; nearly all actives have a fitted effect of over 55% in size
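Tau K18 P301L fragment (15 uM unlabeled plus 0.24 uM Alexa 594-labeled) in 100 mM sodium acetate pH 7 with compound, fibrillization induced by 20 uM heparin for 6 hr at 37 C. Thioflavin T (30 uM) added, fluorescence read after 1 hr (ex 450, em 510 nm).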
The depositor's hits bear a star; ? = inconclusive; / = no result shown; [ ] = dose if it differs, or a comment. Shown are actives, neighbours in structure and some others; about 5.3% of the full set was active somewhere. Unless noted, calls follow the shape of the dose curve; as a rule, active = well fitted curve in the direction sought with a large enough effect; inconclusive = small, poorly fitted or top-dose-only effect, or another doubt; inactive = no such curve, though single readings can be large; an effect the other way counts as inactive or inconclusive. Unless noted, % is scaled to controls: 0 for no effect and ±100 for the full control effect.

SMILES	Sfp inh	Tau FP inhib	KDM4E inh	Tau fluor cs	FBPA coupling cs	Tau fibril ThT
COc1cc(NC(=O)Nc2cccc(C(C)=O)c2)cc(OC)c1OC	-10%	?	-5%	?	-8	-19%
CC(C)(C)NC(=O)C(Cc1ccccc1)N1C(=O)c2ccccc2C1=O (stereo not given)	13%	/	/	/	2	/
Cc1ccc(C)c(S(=O)(=O)c2nnn3c2nc(NC(C)C)c2sccc23)c1	/	-15%	/	-24%	/	2%
CC(=O)OC[C@@H]1O[C@@H](O/N=C2/C[C@@H](O)[C@@H](O)[C@@H]3[C@@H]4C(=O)N(c5cccc(Oc6ccccc6)c5)C(=O)[C@H]4CC[C@H]23)[C@H](OC(C)=O)[C@H](OC(C)=O)[C@@H]1OC(C)=O	6%	1%[11.6 µM]	/	-8%[11.6 µM]	1	-7%[11.5 µM]
CCCCCn1c(=O)c2ccccc2n2c(=S)[nH]nc12	56µM*	/	/	/	7	/
CNc1sc(C(=O)c2ccccc2F)c(N)c1-c1nc2ccccc2s1	-30%	3%	7%	11µM*[quencher]	-4	7.9µM*
O=C1OCCC/C1=C\c1ccc2c(c1)OCO2	-10%	1%	19%	-17%	1	?
Cc1cc(/C=C2\SC(=S)N(C)C2=O)c(C)n1-c1cccc(O)c1	?	-11%	-18%	10µM*[quencher]	-4	7.9µM*
N[C@H](C(=O)O)[C@@H]1[C@@H](C(=O)O)C1(F)F	89µM*	?	16µM*	-1%	3	4%
CN(C)S(=O)(=O)c1ccc(C(=O)NCCSc2c(-c3ccc(Cl)cc3)[nH]c3ccccc23)cc1	/	-15%	/	14µM*[quencher]	/	-12%
O=C(Cc1ccc(Nc2nc3ccc(Br)cc3[nH]2)cc1)NCCc1cccs1	?	?	-8%	16µM*[quencher]	1	?
Cc1ccc(S(=O)(=O)N2CCCCC2C(=O)NCc2ccco2)cc1 (stereo not given)	56µM*	5%	-1%	2%	3	-13%
Cc1ccc2nc(Cl)c3cc(C(=O)NC4CCC(C)CC4)sc3c2c1 (stereo not given)	/	-5%	/	-11%	/	-3%
O=C(COc1ccccc1)NCCSCc1ccco1	-5%	-3%	-2%	-6%	2	?
CC(C)(C)OC(=O)N[C@@H](Cc1ccccc1)c1nnc(S(=O)(=O)Cc2ccccc2)o1	8.9µM*	-9%	0%	3%	2	-4%
COc1cc(N2CCCC2)c(OC)cc1/C=C(/C#N)c1ccc(Br)cc1	-11%	9%	-10%	?	-1	?
CCCN(CCC)c1cc(C)nc2nc(-c3ccc(C(C)(C)C)cc3)nn12	/	-1%	/	-12%	/	?
COC(=O)CCCC1=CC2=CC(=O)C(C)(OC(=O)c3cccs3)C(=O)C2=CN1c1ccccc1 (stereo not given)	7%	-4%[11.6 µM]	?	-9%[11.6 µM]	-11	-14%[11.5 µM]
CCCCNC(=O)C1=CC(c2ccc3c(c2)OCO3)=NS(=O)(=O)N1C	/	-6%	/	0%	/	1%
CCc1nnc(N/N=C/c2cc(C)c(C)cc2C)n1N	-17%	/	/	/	0	/
CCOC(=O)c1c(NC(=O)CSc2cn(CCNC(=O)c3ccccc3OC)c3ccccc23)sc2c1CCC2	/	-4%	/	-2%	/	-1%
Cc1ccc(CNC(=O)c2sc3nc4n(c(=O)c3c2C)CCCC4)cc1	/	11%	/	-13%	/	?
Cc1[nH]c2ccccc2c1C(C#N)(C#N)C1C(=O)c2ccccc2C1=O	?	?	?	4.5µM*[quencher]	-36*	6.3µM*
Fc1cccc2sc(Nc3nc4cc5c(cc4s3)OCO5)nc12	-32%	-2%	480%	7.9µM*[quencher]	-1	7.9µM*
CCOC(=O)c1ccccc1NC1CC(=O)N(c2ccccc2C)C1=O (stereo not given)	79µM*	-3%	?	-2%	1	-11%
SMILES	Sfp inh	Tau FP inhib	KDM4E inh	Tau fluor cs	FBPA coupling cs	Tau fibril ThT
Cc1c(Cc2ccc3c(c2)OCO3)sc(NC(=O)c2ccc3ccccc3c2)c1C(N)=O	13µM*	?	-25%	-26%	0	?
c1ccc2c(c1)CCN(c1nc3cc4c(cc3s1)OCCO4)C2	?	0%	-1%	-8%	-38*	3%
CCOc1ccc(/C=N/N(C)c2ccccc2)cc1OC	-11%	?	-5%	?	0	7.9µM*
CCOC(=O)C1=C(C)n2c(s/c(=C3\C(=O)Nc4ccccc43)c2=O)=NC1c1ccc(OC)cc1 (stereo not given)	2%	?	-9%	?	-1	16µM*
CC(C)OP(=O)(OC(C)C)/C(C=O)=N\Nc1ccc([N+](=O)[O-])cc1	13%	5%	-3%	-11%	0	16µM*
CCn1c(C)cc(=S)c2ccccc21	?	?	?	-29%	-42*	20µM*
CC[C@@]1([C@@H]2O[C@@H]([C@H]3O[C@@](O)(CO)[C@H](C)C[C@@H]3C)C[C@@H]2C)CC[C@@H]([C@]2(C)CCC3(C[C@H](O)[C@@H](C)[C@@H]([C@@H](C)[C@@H](OC)[C@H](C)C(=O)O)O3)O2)O1 (stereo not given in full)	13%	/	/	/	-3	/
CC(=O)c1c(C)oc2c1cc(NS(=O)(=O)c1ccc(C(C)(C)C)cc1)c1ccccc12	/	-10%	/	?	/	-10%
CC1(OC(=O)c2cnc3ccccc3n2)C(=O)C=C2C=C(c3ccsc3)OC=C2C1=O (stereo not given)	-14%	-4%	10%	-2%	0	-2%
CN1C(=O)/C(=C2\SC(=S)N(C(CCC(=O)O)C(=O)O)C2=O)c2ccccc21 (stereo not given)	-24%	-2%	13µM*	-12%	-22	?
Cc1ccc(Cl)cc1N1CCN(C(=O)c2cnc(N3CCOCC3)c3ccccc23)CC1	/	4%	/	-8%	/	-15%
Oc1ccc(Nc2nc(-c3ccccc3)nc3ccccc23)cc1	-1%	/	/	/	1	/
Cn1c(C(=O)N2CCN(C(=O)c3ccco3)CC2)cc2c(=O)n3ccccc3nc21	20µM*	-2%	2%	-3%	-6	-3%
CC1C(=O)OC2CC34C5CC(C(C)(C)C)C36C(OC(=O)C6O)OC4(C(=O)O5)C21O (stereo not given)	2%	0%	4%	-6%	0	-3%
O=C(Cc1c[nH]c2ccccc12)N/N=C/c1ccccc1O	9%	-5%	25µM*	-24%	0	?
CCCC(=O)NCc1ccc2c(c1)cc(C)n2C	?	10%	?	6%	-19	0%
Cc1cccc(N(Cc2cc3ccccc3[nH]c2=O)C(=O)c2ccco2)c1C	79µM*	4%	-5%	-1%	7	8%
C[C@@](N)(Cc1ccc(O)c(O)c1)C(=O)O	?	?	7.9µM*	?	-11	4.5µM*
Cc1cc(NC(=O)C(C)(C)C)cc(-c2nc3ncccc3o2)c1O	/	2%	/	-22%	/	-3%
C=CCC1C=CC(Oc2ccc(OC)cc2)C(CO)O1 (stereo not given)	-13%	-2%[11.6 µM]	/	-12%[11.6 µM]	-1	-14%[11.5 µM]
COc1ccc(NC(=O)c2ccc(NCCCN3CCOCC3)c([N+](=O)[O-])c2)cc1	?	13%	-5%	-21%	3	16µM*
CCOc1ccc(CNC(=O)C2CCN(S(=O)(=O)c3ccc4c(ccn4C)c3)CC2)cc1	/	2%	/	-13%	/	3%
CN(C)S(=O)(=O)c1cccc(NC(=S)Nc2cc(Cl)cc(Cl)c2)c1	50µM*	25µM*	-8%	?	0	-11%
COc1cccc(OCc2cc(C3Nc4ccccc4C(=O)N3Cc3ccco3)ccc2OC)c1 (stereo not given)	14µM*	3%	?	-23%	-3	-20%
